Results: PubChem BioAssay
Where “and” joins values, the source holds several entries; their conditions need not be identical. Identical values can stand only once. Calls of active or inactive are those of the source.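 The calls were made as follows, unless noted: active = inhibition at or above 50% relative to wild type and mutant plate controls; inactive = inhibition below 50%.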

Experiments:
[1] = inhibitors of TNFa-induced NFkB p65 translocation, primary screen, imaging, HUVEC, MLSMR starter and 10KST1 sets (AID 438;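 active = inhibition above 20% together with a positive visual image hit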;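 also: compound added about 3h40 before a 20 min TNFalpha stimulation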;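 as to inhibition: signal is the nuclear over cytoplasmic p65 intensity ratio per well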); details: HUVEC TNFa-induced p65 nuclear translocation; cell count: measured here: nuclei count (cytotoxicity indicator), at 2.08 µM; inhibition: at 2 µM, stronger effect = higher value, 0% TNFa-plus-vehicle, 100% no-TNFa wells
[2] = inhibitors of mutant huntingtin aggregation, primary screen, imaging, exon1htt(103Q)mCFP cells, high-content imaging (AID 483;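 active = visual image review flags a hit and inhibition of aggregation exceeds 20%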;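 also: compound exposure lasted 3 days before fixation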;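 as to nuclei count: percent of the per-plate median nuclei count of sample wells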); details: exon1htt(103Q)mCFP cell line, aggregate imaging, at 2 µM; inhibition of aggregation: stronger effect = higher value; nuclei count: measured here: cell count, toxicity
[3] = inhibitors of E-selectin induction by TNFa, primary screen, imaging, HUVEC, immunofluorescence, MLSMR starter and 10KST1 sets (AID 487;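 active = visually confirmed hit in the image check and inhibition above 20%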;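 as to inhibition: signal is fraction of cell area covered by stained E-selectin grains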;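 as to nuclei count: 100% = median nuclei count of all wells on the same plate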); details: HUVEC TNFalpha-induced E-selectin immunofluorescence imaging, at 2 µM; inhibition: stronger effect = higher value; nuclei count: measured here: cell number, toxicity
[4] = DUSP6 inhibitors restoring Erk phosphorylation by chemical complementation, primary imaging in DUSP6-transfected HeLa (AID 609;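 active = compounds giving at least 50% inhibition in the cell-based MKP-3 phosphatase rescue imaging test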;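 as to inhibition: phospho-Erk level distribution per well compared with pooled transfected vehicle control wells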); details: HeLa MKP-3 transfected, phospho-Erk imaging KS statistic, at 10 µM, cells stimulated with TPA for 15 min
[5] = biological target: Dual specificity protein phosphatase 6 (Homo sapiens) (UniProt Q16828); test: as above; details: HeLa MKP-3 transfected, phospho-Erk imaging KS statistic; at 10 µM; stronger effect = higher value; cells stimulated with TPA for 15 min
Sequence of Dual specificity protein phosphatase 6 (Homo sapiens) (Q16828 whole entry, looked up): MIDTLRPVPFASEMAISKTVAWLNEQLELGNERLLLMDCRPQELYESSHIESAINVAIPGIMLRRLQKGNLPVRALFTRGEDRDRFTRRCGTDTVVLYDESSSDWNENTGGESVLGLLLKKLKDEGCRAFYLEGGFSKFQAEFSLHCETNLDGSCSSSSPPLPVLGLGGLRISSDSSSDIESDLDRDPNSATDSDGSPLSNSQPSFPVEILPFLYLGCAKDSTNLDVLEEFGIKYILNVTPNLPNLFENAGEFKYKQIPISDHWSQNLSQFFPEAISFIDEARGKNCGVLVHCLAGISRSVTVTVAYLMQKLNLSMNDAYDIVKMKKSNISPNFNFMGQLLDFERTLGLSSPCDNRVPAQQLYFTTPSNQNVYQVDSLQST

[6] = biological target: Voltage-gated potassium channel subunit beta-2 (Rattus norvegicus) (UniProt P62483); test: KvBeta enzyme negative modulators, primary screen, biochemical, NADPH fluorescence (AID 622;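 active = fluorescence slope higher than the sample average by over 3 SD, cut at about -0.22 in these data, passing the limit was not always enough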;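 also: slope of raw intensity against log time taken from 70 to 1610 s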); details: recombinant KvBeta, 4-cyanobenzaldehyde reduction, at 10 µM, stronger effect = higher value
Sequence of Voltage-gated potassium channel subunit beta-2 (Rattus norvegicus) (P62483 whole entry, looked up): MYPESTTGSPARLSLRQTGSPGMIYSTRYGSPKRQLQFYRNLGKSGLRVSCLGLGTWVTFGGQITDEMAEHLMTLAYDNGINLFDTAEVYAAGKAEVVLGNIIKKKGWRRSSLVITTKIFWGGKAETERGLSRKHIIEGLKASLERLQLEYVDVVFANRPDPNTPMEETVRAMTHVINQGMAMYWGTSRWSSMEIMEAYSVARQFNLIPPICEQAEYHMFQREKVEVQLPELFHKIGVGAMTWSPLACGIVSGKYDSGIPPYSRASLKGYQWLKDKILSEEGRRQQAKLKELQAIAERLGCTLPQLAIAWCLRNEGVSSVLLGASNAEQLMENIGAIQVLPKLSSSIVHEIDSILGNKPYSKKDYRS

[7] = biological target: Voltage-gated potassium channel subunit beta-2 (Rattus norvegicus) (UniProt P62483); test: KvBeta positive modulators, primary screen, biochemical, NADPH fluorescence (AID 623;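 active = NADPH fluorescence slope more negative than the mean of all samples by about 3 SD, 99.7% confidence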;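 also: fluorescence intensity change per second fitted from 20 to 320 s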); details: Recombinant KvBeta, NADPH fluorescence decrease slope, 10 min; at 10 µM; stronger effect = lower value
[8] = biological target: Alpha-2C adrenergic receptor (Homo sapiens) (UniProt P18825); test: modulators of alpha2C/GIRK thallium flux, primary screen, cell-based, HEK293 alpha2C/GIRK1/2 (AID 624;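 active = fluorescence slope after compound addition differing from the mean of all screened samples at 99.7% confidence, in either direction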;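 also: slope of fluorescence ratio to pre-addition baseline per second over 15 to 24 s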); details: thallium flux BTC fluorescence, at 10 µM, actives lie on both sides
Sequence of Alpha-2C adrenergic receptor (Homo sapiens) (P18825 whole entry, looked up): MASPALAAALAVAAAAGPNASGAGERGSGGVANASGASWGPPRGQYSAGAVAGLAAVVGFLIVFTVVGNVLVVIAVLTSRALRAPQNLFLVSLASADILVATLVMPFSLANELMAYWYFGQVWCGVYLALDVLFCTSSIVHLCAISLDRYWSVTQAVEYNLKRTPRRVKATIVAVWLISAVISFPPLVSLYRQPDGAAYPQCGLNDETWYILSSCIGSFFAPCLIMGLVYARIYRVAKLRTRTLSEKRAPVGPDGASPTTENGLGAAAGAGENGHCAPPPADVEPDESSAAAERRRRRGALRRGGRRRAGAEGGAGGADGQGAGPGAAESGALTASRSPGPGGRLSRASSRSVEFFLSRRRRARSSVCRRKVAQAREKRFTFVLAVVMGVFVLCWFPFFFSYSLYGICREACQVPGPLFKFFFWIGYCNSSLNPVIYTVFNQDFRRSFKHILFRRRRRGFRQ

[9] = inhibitors of larval lipid processing in zebrafish, primary screen, whole organism, PED6 fluorescence, gall bladder and intestine (AID 686;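 active = a full or partial loss of lipid-probe fluorescence in the fish gall bladder, intestine or both, judged by eye; inactive = no fluorescence loss, or compound toxic to the fish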;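 also: larvae 5 to 7 days old with five fish per well; signal comes from phospholipase A2 cleavage of quenched PED6 carried via bile; overnight exposure to compound and PED6 before scoring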); details: Zebrafish larvae PED6 lipid processing, fluorescence scoring; screened at 20 µM (by protocol)
[10] = inhibitors of Chlamydomonas gravitaxis, primary screen, whole organism, Chlamydomonas reinhardtii, WT vs cilia-less mutant, absorbance, 96-well (AID 463189); details: OD600 absorbance, 2 days, at 10 µM, stronger effect = higher value;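 also: 0% = wild type cc124 cells in DMSO and 100% = ciliumless bld1 mutant cells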
[11] = inhibitors of Sendai virus-induced IRF3 signaling, primary screen, TLR/RLR signaling modifier project, cell-based, Sendai virus stimulus, luciferase, 10K MLSCN set (AID 602276;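 active = inhibition at or above 50% at 10 µM; inactive = inhibition below 50%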;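 also: firefly luciferase from ISG56 promoter only with Renilla not read in this screen; 0% = Sendai virus plus DMSO and 100% = medium plus DMSO without virus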); details: HEK293 RL24 IRF3 luciferase reporter, at 10 µM, stronger effect = higher value
[12] = inhibitors of poly I:C-induced TLR3 signaling, primary screen, cell-based, poly I:C stimulus, luciferase, 10K MLSCN set (AID 602277;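 active = inhibition of the reporter signal at or above 50%; inactive = inhibition below 50%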); details: HEK293-TLR3 RL24 IRF3 luciferase reporter, at 10 µM, stronger effect = higher value
[13] = measured here: cell density z-score
[14] = measured here: nuclear c-Myc green intensity z-score
[15] = measured here: nuclear pErk red intensity z-score, stronger effect = higher value

Row | Compound | cell count [1] | inhibition [1] | inhibition of aggregation [2] | nuclei count [2] [%] | inhibition [3] | nuclei count [3] [%] | z-score [4, 13] | z-score [4, 14] | z-score [4, 15] | inhibition [5] | fluorescence slope [6] | NADPH fluorescence slope [7] | slope [8] | outcome [9] | inhibition [10] | inhibition [11] | inhibition [12]
1 | CCc1cn([C@H]2C[C@H](O)[C@@H](CO)O2)c(=O)[nH]c1=O | 644 | -9.9% (inactive) | -3.6% (inactive) | 102 | -69.2% (inactive) | 120 | -0.967 | -0.117 | 0.506 | 9.37% (inactive) | -0.477 (inactive) | 5.1e-06 (inactive) | 0.00501 (inactive) | inactive | 21.4% (inactive) | 18.1% (inactive) | 34% (inactive)
2 | CC(C)OC(=O)C(CC(=O)O)NCc1ccccc1 (stereo not given) | 518 | -2% (inactive) | 15% (inactive) | 65.3 | -117% (inactive) | 118 | 0.414 | 0.989 | 0.212 | 1.75% (inactive) | -0.296 (inactive) | 2.8e-05 (inactive) | 0.00502 (inactive) | inactive | -6.73% (inactive) | 14.9% (inactive) | 20.3% (inactive)
3 | CCCCN1C[C@H](O)[C@@H](O)[C@H](O)[C@H]1CO | 594 | -9.5% (inactive) | -4.6% (inactive) | 109 | -34.3% (inactive) | 129 | 0.947 | -0.313 | 0.0804 | 15.3% (inactive) | -0.473 (inactive) | 1.5e-05 (inactive) | 0.00474 (inactive) | inactive | 22.3% (inactive) | 14% (inactive) | 19.6% (inactive)
4 | CCSc1nc(N)c(C#N)c(-c2ccccc2Cl)c1C#N | 494 | -3.2% (inactive) | 25.1% (inactive) | 71.7 | -29% (inactive) | 107 | -2.31 | 3.1 | 0.136 | -5.89% (inactive) | -0.473 (inactive) | -0.000189 (inactive) | 0.00512 (inactive) | inactive | -6.34% (inactive) | -0.977% (inactive) | 7.05% (inactive)
5 | Cn1c([N+](=O)[O-])cnc1COC(N)=O | 663 | -2.1% (inactive) | 6.9% (inactive) | 97.8 | -73.8% (inactive) | 138 | 0.12 | 0.491 | 1.01 | 1.48% (inactive) | -0.492 (inactive) | -3.9e-05 (inactive) | 0.00486 (inactive) | inactive | 15.2% (inactive) | 16.7% (inactive) | 40.5% (inactive)
6 | CCOC(=O)c1c(C)n(C)c2ccc(O)c(S(=O)(=O)c3ccccc3)c12 | 278 | -3.6% (inactive) | -0.2% (inactive) | 103 | -19.6% (inactive) | 109 | -0.746 | 0.777 | 1.13 | -8.76% (inactive) | -0.458 (inactive) | -0.000154 (inactive) | 0.00656 (inactive) | inactive | -15.5% (inactive) | 21.8% (inactive) | 27% (inactive)
7 | CC(O)Cn1cnc2c1c(=O)n(C)c(=O)n2C (stereo not given) | 541 | -7% (inactive) | 11.8% (inactive) | 99.1 | -13.1% (inactive) | 128 | 1.09 | -0.569 | -0.416 | 15.3% (inactive) | -0.45 (inactive) | -7.7e-05 (inactive) | 0.00504 (inactive) | inactive | 23.2% (inactive) | 12% (inactive) | 29.4% (inactive)
8 | COC(=O)c1cc(S(=O)(=O)N2CCOCC2)c(N2CCOCC2)cc1N1CCOCC1 | 427 | -5.9% (inactive) | 5% (inactive) | 118 | -21.7% (inactive) | 129 | -1.77 | -0.115 | 0.265 | -1.75% (inactive) | -0.409 (inactive) | -0.000135 (inactive) | 0.00461 (inactive) | inactive | 23.9% (inactive) | 4.03% (inactive) | 11% (inactive)
9 | Brc1c(NC2=NCCN2)ccc2nccnc12 | 621 | -4.8% (inactive) | -11.3% (inactive) | 104 | -58.7% (inactive) | 120 | -0.535 | 0.61 | 1.33 | 34.5% (inactive) | -0.534 (inactive) | 1.1e-06 (inactive) | 0.0151 (active) | inactive | 5.25% (inactive) and -5.37% (inactive) | 14% (inactive) | 28.8% (inactive)
10 | Cc1nc2ccccn2c(=O)c1CCN1CCC(C(=O)c2ccc(F)cc2)CC1 | 712 | 2.4% (inactive) | -22.1% (inactive) | 103 | -63.6% (inactive) | 126 | 2.25 | 1.22 | -0.61 | 19% (inactive) | -0.464 (inactive) | 1.2e-06 (inactive) | 0.00457 (inactive) | inactive | 0.607% (inactive) and -12.6% (inactive) | 19.4% (inactive) | 35.8% (inactive)
